Sampled rows, rich in hits. Any-hit rate of the full collection: about 10%.
L major viab: inhibitors of Leishmania major promastigote growth. Leishmania major promastigotes, resazurin fluorescence viability. inhibition, % at 10 µM. 200,000 compounds, 9% hits. AID 1063; in the data active = inhibition above about 50%;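 note: promastigotes grown with compound for 44 hours at 28 °C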
Insulin prom inh: TRM-6 insulin promoter activity inhibition | TRM-6 cells (human fetal islet line), insulin promoter-eGFP reporter, imaging; reporter expression induced with tamoxifen | 130,000 compounds, 0.9% hits | AID 1273 | inhibition, % at 2 µM;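 active = inhibition above the mean plus 3 SD, with well images judged a real hit on visual review, cut at about 60% in these data, passing the limit was not always enough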
p97 ATPase inh: blocks human p97 ATPase activity; P55072; recombinant p97 ATPase, Kinase-Glo ATP luminescence, 3 h; inhibition, % at 8 µM; 220,000 compounds, 0.42% hits; AID 1481; in the data active = inhibition above about 15%;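 note: 0% = DMSO vehicle and 100% = wells lacking enzyme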
Target sequence (P55072 whole entry, looked up): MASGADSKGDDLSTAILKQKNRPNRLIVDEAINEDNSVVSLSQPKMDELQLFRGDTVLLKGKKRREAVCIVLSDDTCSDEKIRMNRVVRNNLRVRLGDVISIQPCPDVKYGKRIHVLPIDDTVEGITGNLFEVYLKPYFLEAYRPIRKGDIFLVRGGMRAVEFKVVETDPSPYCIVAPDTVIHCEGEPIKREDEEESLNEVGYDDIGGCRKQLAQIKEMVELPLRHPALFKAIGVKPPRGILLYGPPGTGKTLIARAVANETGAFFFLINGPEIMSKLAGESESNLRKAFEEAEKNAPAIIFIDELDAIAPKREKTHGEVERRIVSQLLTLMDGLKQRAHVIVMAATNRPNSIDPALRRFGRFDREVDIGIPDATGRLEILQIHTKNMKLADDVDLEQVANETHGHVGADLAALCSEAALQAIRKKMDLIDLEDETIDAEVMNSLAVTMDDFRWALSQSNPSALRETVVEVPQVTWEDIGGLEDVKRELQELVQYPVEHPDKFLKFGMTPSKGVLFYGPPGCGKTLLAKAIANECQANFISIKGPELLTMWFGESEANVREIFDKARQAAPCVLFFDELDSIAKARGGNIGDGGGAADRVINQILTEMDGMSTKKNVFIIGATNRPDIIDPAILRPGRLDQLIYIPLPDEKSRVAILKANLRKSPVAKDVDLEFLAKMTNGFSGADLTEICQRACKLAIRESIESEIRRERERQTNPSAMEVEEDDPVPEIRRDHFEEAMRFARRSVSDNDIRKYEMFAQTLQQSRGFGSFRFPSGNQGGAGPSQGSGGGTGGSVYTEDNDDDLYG
HCT116 PTEN-null: suppresses growth of cells with PTEN deletion. HCT116 PTEN-null viability, CellTiter-Glo, 60 h; stronger effect = lower value. viability, % at 10 µM. 140,000 compounds, 1.2% hits. AID 827;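 active = viability at or below a set limit, 4 SD under the median of all tested compounds, cut at about 3.7% in these data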;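 note: PTEN knockout HCT116 line with beta catenin targeted HCT116 as companion control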
ROMK primary: human ROMK K+ channel modulation, primary screen | P48048 | Tet-inducible ROMK, thallium flux fluorescence; actives lie on both sides | B-score at 10 µM | 130,000 compounds, 2% hits | AID 1918;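 active = signal ratio slope over the read window, or its plate-corrected B-score, at least 3 SD from the plate mean, either direction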;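 note: B-score of the F/F0 ratio slope over 7 to 12 s after thallium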
HCT116 bCat-KO: beta-catenin-lacking colon tumor cell growth suppression. 140,000 compounds, 1.5% hits. viability, % at 10 µM. HCT116 beta-catenin knockout viability, CellTiter-Glo, 60 h; stronger effect = lower value;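 active = viability at or under a set limit, the compound median less 4 SD, cut at about 6% in these data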;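 note: 0% = Hyamine 1622 control at 20 µM and 100% = untreated cell control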
Starred values were filed as active, the others as inactive.

For Cc1cc2ccccc2nc1SCC(=O)N1c2ccccc2CC1C (stereo unspecified) the results were L major viab 6.4, Insulin prom inh 100.0*, p97 ATPase inh 1.1, HCT116 PTEN-null 91.0 and HCT116 bCat-KO 98.7.
`CN(Cc1ccc(F)cc1)C(=O)c1ccc2c(c1)NC(=O)CS2` gave L major viab -8.3, p97 ATPase inh 5.1 and ROMK primary -1.15.
CC(=O)c1cc2c(cc1NC(=O)c1ccc(C)cc1)OCO2 was read as L major viab -3.5, Insulin prom inh 52.4, p97 ATPase inh 5.0, HCT116 PTEN-null 88.6 and HCT116 bCat-KO 82.3.
COc1ccccc1C(=O)Nc1cccc(Oc2c(F)c(F)c(F)c(F)c2F)c1 was read as p97 ATPase inh -0.6.
For O=C(NCc1cccnc1)c1cccc(Cl)c1 the results were L major viab -7.0, Insulin prom inh 30.0, p97 ATPase inh -3.5, HCT116 PTEN-null 104.5 and HCT116 bCat-KO 98.6.
COc1ccc(OC)c(NC(=O)Cc2coc3ccc4ccccc4c23)c1 was read as L major viab 13.9, Insulin prom inh 6.7, p97 ATPase inh 0.0, HCT116 PTEN-null 84.8 and HCT116 bCat-KO 81.7.
CN1CCN(S(=O)(=O)c2ccc(NC(=S)NC(=O)c3ccccc3)cc2)CC1 was read as L major viab 3.8, Insulin prom inh 46.7, p97 ATPase inh 1.3, HCT116 PTEN-null 93.8 and HCT116 bCat-KO 89.3.
For Cc1cccc(Nc2nnc(SCC(=O)NC(=O)Nc3ccc4c(c3)OCCO4)s2)c1 the results were L major viab 28.4, Insulin prom inh -18.5, p97 ATPase inh 3.7, HCT116 PTEN-null 0.8*, ROMK primary 0.019 and HCT116 bCat-KO 0.6*.
Cc1cc2oc(C(=O)N(Cc3ccccc3)C3CCS(=O)(=O)C3)cc(=O)c2cc1Cl (stereo unspecified) was read as L major viab 50.2*, Insulin prom inh -48.1, p97 ATPase inh -3.8, HCT116 PTEN-null 83.0, ROMK primary -0.0779 and HCT116 bCat-KO 93.1.
`CCOC(=O)C1(Cc2ccccc2C(F)(F)F)CCN(C(=O)c2cc(C(C)=O)n[nH]2)CC1` gave L major viab 5.7, p97 ATPase inh 1.2 and ROMK primary -0.12.
For CC1CC(O)(Cc2ccccc2)C(C)CN1C (stereo unspecified) the results were L major viab -6.3, Insulin prom inh -10.3, p97 ATPase inh -1.2, HCT116 PTEN-null 89.7, ROMK primary 0.83 and HCT116 bCat-KO 101.4.
COc1cc(CNC(C)(C)C)cc(Br)c1OCc1cccs1 was read as L major viab 85.5*, p97 ATPase inh 3.2, HCT116 PTEN-null 72.0 and HCT116 bCat-KO 64.4.
`CCSc1ccccc1C(=O)NC1CCCCC1` gave L major viab -2.2, p97 ATPase inh -2.7 and ROMK primary -0.092.
For CC(C)Cn1c(N2CCN(CC(=O)Nc3ccc(Cl)cc3)CC2)nc2ccccc21 the results were L major viab 85.8*, Insulin prom inh 38.5 and p97 ATPase inh 4.5.
Screening Cc1ncc(CN2CCCC(CCC(=O)NCc3ccc(F)c(F)c3)C2)s1 (stereo unspecified) returned L major viab 88.3*, p97 ATPase inh 3.3 and ROMK primary 1.95.
For CC(CCc1ccccc1)NC(=O)CSc1nc(N)cc(N)n1 (stereo unspecified) the results were L major viab -4.2, Insulin prom inh -31.8, p97 ATPase inh -0.9, HCT116 PTEN-null 86.6 and HCT116 bCat-KO 85.7.
For CCCCOc1c(Br)cc(/C=C2\N=C(C)OC2=O)cc1OCC the results were L major viab -4.4, Insulin prom inh -10.0, p97 ATPase inh -6.2, HCT116 PTEN-null 99.5 and HCT116 bCat-KO 94.6.
Screening NC(=O)c1nc(C2CCCCC2)nc2c1[nH]c(=O)n2-c1ccc(F)cc1 returned L major viab 54.1*, p97 ATPase inh -4.8, HCT116 PTEN-null 80.7 and HCT116 bCat-KO 83.9.
For Cc1cc(C)cc(NCc2cc3c(cc2[N+](=O)[O-])OCO3)c1 the results were L major viab 4.1, Insulin prom inh 0.0, p97 ATPase inh -1.3, HCT116 PTEN-null 74.5, ROMK primary -0.498 and HCT116 bCat-KO 79.1.
CC(C)(C)NC(=O)c1ccc2nsnc2c1 was read as L major viab -5.6, Insulin prom inh 28.6, p97 ATPase inh 4.5, HCT116 PTEN-null 94.3, ROMK primary 0.17 and HCT116 bCat-KO 103.8.
Screening O=C(CCc1ccccc1)Nc1cc(Cl)ccc1O returned L major viab 78.5*, Insulin prom inh -67.9, p97 ATPase inh -0.1, HCT116 PTEN-null 100.0, ROMK primary -0.836 and HCT116 bCat-KO 95.5.

High-throughput results: PubChem BioAssay, several laboratories
